TRHR enhancer: TRH receptor (human) allosteric enhancement; P34981; 0.66% of 360,000 active; AID 493056; enhancement, % at 2 µM; TRHR cells, fluo-8 calcium fluorescence, EC20 TRH enhancement; in the data active = enhancement above about 30%; note: 0% is about no effect
Target sequence (P34981 whole entry, looked up): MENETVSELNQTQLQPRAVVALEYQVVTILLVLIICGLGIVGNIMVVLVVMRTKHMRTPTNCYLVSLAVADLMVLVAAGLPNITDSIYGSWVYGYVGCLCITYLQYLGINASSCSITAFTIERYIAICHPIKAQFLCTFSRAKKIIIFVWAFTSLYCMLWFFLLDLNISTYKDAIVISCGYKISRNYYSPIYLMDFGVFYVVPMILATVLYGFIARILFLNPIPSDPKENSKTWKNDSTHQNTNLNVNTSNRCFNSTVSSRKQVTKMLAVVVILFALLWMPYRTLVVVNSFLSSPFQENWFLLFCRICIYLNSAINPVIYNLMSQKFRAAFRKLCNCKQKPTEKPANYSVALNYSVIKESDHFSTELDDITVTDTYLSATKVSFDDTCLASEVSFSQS
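TRHR-expressing cells loaded with fluo-8 calcium dye were read kinetically (ex 480/em 530) during compound addition, then stimulated with an EC20 of TRH (10 nM final). Enhancement of the Gq-mediated intracellular calcium response was scored.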
TRHR ag: agonists of human TRH receptor; P34981; 0.18% of 360,000 active; TRHR cells, calcium flux fluo-8, FDSS agonist mode; activation, % at 2 µM; note: 0% is about no effect
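Steps: seed TRHR cells overnight; add fluo-8 no-wash Ca dye, RT 30 min–1.5 h; record 10 s baseline; pin-transfer compounds; monitor fluorescence 1 cycle/s for the agonist window. Calcium increases flag candidate agonists.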
D1 ag: activates the human D1 dopamine receptor; P21728; HEK293 T-REx D1 cells, calcium flux, agonist mode; activation, % at 2 µM; 1% of 360,000 active; AID 504660; note: 0% is about no effect
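Inducible HEK293 T-REx D1 cells, force-coupled to calcium signalling, were plated at 4000 cells/well with tetracycline and held overnight at 30 C. After no-wash calcium dye loading, compound-evoked calcium rise over 180 s flagged agonists.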
D1 potentiator: enhances dopamine response at the human D1 receptor; P21728; potentiation, % at 10 µM; 0.036% of 360,000 active; HEK293 TREx D1 cells, calcium flux, dopamine EC20 potentiation; AID 504651; in the data active = potentiation above about 30%; note: 0% is about no effect
D1 antag: blocks dopamine activation of the human D1 receptor; activity change, negative = inhibition, % at 10 µM; P21728; AID 504652; HEK293 TREx D1 cells, calcium flux, dopamine EC80; stronger effect = lower value; 3.2% of 360,000 active; in the data active = activity change below about -30%; note: % is set by controls: 0 for no effect and ±100 for the full control effect
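Using tetracycline-induced force-coupled D1 Hek293 cells and a calcium dye, signals were followed for 180 s after compound, then for 180 s after EC80 dopamine, to detect inhibitors.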
* marks the source's active call; other numbers are inactive results; x = no result shown; ! = not confirmed by another sample. Shown are actives, neighbours in structure and some others; about 4.6% of the full set was active somewhere. Cut-off read from the data, not from the text of the source, unless noted: active = activation above about 30%; inactive = the rest.

SMILES	TRHR enhancer	TRHR ag	D1 ag	D1 potentiator	D1 antag
O=C(CSc1ccc(F)cc1)Nc1ccc2c(c1)C(=O)NC2=O	5	-1	12	-10	-37*
Cc1ccc(-n2ncc(C(=O)NCc3ccccc3)c2C2CCN(C(=O)OC(C)(C)C)CC2)cc1	-8	0	0	-5	3
CCOc1ccc(NC(=O)c2ccc(F)c(S(=O)(=O)NCc3ccc4c(c3)OCO4)c2)cc1	0	-1	4	0	-34*
Cc1cccc(C(c2sc3nc(-c4ccco4)nn3c2O)N2CCN(c3ccccc3)CC2)c1 (configuration not stated)	6	0	1	3	x
CCCCOC(=O)c1ccc(NC(=O)/C(C#N)=C/c2ccc(-c3ccccc3)o2)cc1	7	47*	127*	7	0
Cc1ccccc1Nc1nnc(SCc2cc(=O)n3ccsc3n2)s1	8	0	5	8	-54*
C=CCn1c(SCC(=O)N2CCCCC2)nc(O)cc1=O	-2	1	1	0	-63*
C=CCc1ccccc1OCc1nc2ccc(C)cc2[nH]1	7	-1	21	-2	-37*
C[C@@H]1C(=O)O[C@H]2CC34[C@H]5C[C@@H](C(C)(C)C)[C@]36[C@@H](OC(=O)[C@@H]6O)O[C@@]4(C(=O)O5)[C@]21O (some centres not stated)	0	0	2	9	11
Cc1cccc2cc(C#N)c(SCC#N)nc12	-6	6	32*	2	9
COc1ccc(C(=O)N2CCc3cc(OC)c(OC)cc3C2COc2ccc3c(C)cc(=O)oc3c2)c(OC)c1 (configuration not stated)	24	0	2	2	-2
CCCN(CCC)S(=O)(=O)c1ccc(C(=O)OCCN2C(=O)c3cccc4c(N5CCOCC5)ccc(c34)C2=O)cc1	0	21	113*	1	-16
O=C(CN1CCN(Cc2ccc3c(c2)OCO3)CC1)N1CCc2[nH]c3ccc(F)cc3c2C1	-1	0	34*	-1	-27
Cc1ccc(-c2nonc2NC(=O)c2ccco2)cc1C	4	-1	1	-4	-25
CC(C)OC(=O)C(NC(=O)c1ccccc1)=C1CCCCC1	-5	-1	4	-2	-38*
CC(=O)Nc1ccc(Nc2c(CCC(C)C)c(C)c(C#N)c3nc4ccccc4n23)cc1	-1	-1	-1	-1	16
CCCN(C(=O)c1cc2c(s1)-c1c(C)cccc1OC2)c1ccc(OCC)cc1	-6	0	1	4	21
CCc1nnc(NC(=O)C2Cc3ccccc3CN2S(=O)(=O)c2ccc(C)cc2)s1 (configuration not stated)	5	-1	2	-7	8
CSc1ccc(CN2CCN(Cc3ccc([N+](=O)[O-])cc3)CC2)cc1	-2	0	8	-12	-37*
CCN(CC)S(=O)(=O)c1cc(C(=O)OCC(=O)Nc2cccc(S(=O)(=O)N(C)C)c2)ccc1F	-3	-1	1	-4	-40*
COc1ccc(C)cc1-n1cnc2cc(C(=O)NC3CCCCCC3)ccc21	-1	-1	3	-9	0
CCOc1ncccc1C(=O)OCC(=O)Nc1ccc(C)c(S(=O)(=O)N(C)C)c1	36*	0	8	-3	-1
CCN(CC)C(=O)CN(c1cc2c(cc1OC)oc1ccccc12)S(=O)(=O)c1ccccc1	-4	1	2	-11	-68*
O=C(c1ccncc1)c1ccc(N2CCN(C3CC(=O)N(Cc4cccs4)C3=O)CC2)cc1 (configuration not stated)	-8	0	13	-5	-39*
COC(=O)c1c(SC)nc2ccccc2c1OCc1ccc(C)cc1	-2	1	12	1	7
SMILES	TRHR enhancer	TRHR ag	D1 ag	D1 potentiator	D1 antag
CCOC(=O)C1CCCN(S(=O)(=O)Cc2ccccc2)C1 (configuration not stated)	12	-1	1	-7	-64*
Oc1ccccc1-c1nc2cnccn2c1Nc1ccc(Cl)cc1	-3	0	3	0	3
CCCN(CCC)CCCNC(=O)C1CCN(c2nc3ccc(CC)cc3s2)CC1	-2	3	30*	0	-31*
CCNC(=O)C(=O)Nc1ccc(OC)c(Cl)c1	-5	0	12	-4	-14
O=c1[nH]c2ccccc2nc1/C=C/c1ccc(F)cc1	1	-2	35*	-5	-9
CC(C)Oc1cccc(C(=O)Nc2ccc3oc(-c4ccccc4)nc3c2)c1	-5	2	8	0	-9
CCOC(=O)c1ccc(NC(=O)CCc2c(C)nc3nc[nH]n3c2=O)cc1	2	0	2	-2	2
O=C(Nc1ccccc1C(F)(F)F)C1CCN(c2nnc(-n3cccc3)s2)CC1	7	-2	7	-5	-12
CCS(=O)(=O)N1CCC(n2c(C(F)(F)F)nc3cccnc32)CC1	0	0	4	-4	0
O=S(=O)(c1ccc2c(c1)OCCO2)C1CCN(S(=O)(=O)c2c(F)cccc2F)CC1	2	0	6	-6	-1
COc1ccc(C(=O)OCC(=O)NCC2CCCCC2)c(OC)c1	-10	-1	1	-1	2
Cc1cc(OC(C)C(=O)Nc2cccc(-c3nc4ccccc4o3)c2)cc(C)c1Cl (configuration not stated)	7	-1	25	1	-4
Cc1nc(-c2ccc(F)cc2)sc1CCNC(=O)c1cccs1	16	-1	10	-3	-64*
COc1cccc(CNC(=O)Cn2nc(C)n3c(cc4cc(C)ccc43)c2=O)c1OC	12	0	4	-7	11
CC(C)(C)c1ccc(C2SCC(=O)N2c2cccc(C(=O)O)c2)cc1 (configuration not stated)	-4	0	3	-7	-33*
Cc1cc(Br)ccc1NC(=O)CN(C)C(=O)c1ccc(-n2cncn2)c([N+](=O)[O-])c1	3	0	1	x	-41*
CCC(=O)Nc1ccc(C(=O)N/N=C/c2cc(Br)c(OC)cc2OC)cc1	0	0	2	-8	-31*
CC(=O)c1ccc(NC(=O)Nc2ccc([N+](=O)[O-])cc2)cc1	-1	2	21	-3	-36*
CC(=O)OCCn1c(C)[n+](CCOC(C)=O)c2cc(Cl)c(Cl)cc21	-3	0	0	-8	12
O=C(Nc1cc(C(F)(F)F)ccc1Cl)c1cc(S(=O)(=O)NCc2ccccc2)ccc1F	-2	0	-2	-3	-71*
CC(=O)Nc1ccc(NC(=O)C(C)OC(=O)c2cccs2)cc1 (configuration not stated)	-1	0	1	-13	-37*
Cc1ccc(C)c(C(C)NC(=S)NC2CCCCC2)c1 (configuration not stated)	-5	1	17	-2	-2
NNC(=O)c1ccc(Cn2cc(Cl)cn2)cc1	-3	0	2	-4	-15

Assay outcomes from PubChem.
